Source: PMC5540273 (PLoS ONE, 2017)

What was measured:
Details in all cases: concentration: 1 μM,replicates: in singlicate; n = 1
[1] = tested on: ZAK
[2] = tested on: ZAP70
[3] = tested on: T1, p38-alpha
T1 construct: gene MAPK14

[4] = tested on: T2, p38-beta
T2 construct: gene MAPK11

[5] = tested on: p38-delta
[6] = tested on: T3, p38-gamma
T3 construct: gene MAPK12
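Note: KINOMEscan kinase panel screen.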

Row | SMILES | %Inh [1] [%] | %Inh [2] [%] | %Inh [3] [%] | %Inh [4] [%] | %Inh [5] [%] | %Inh [6] [%]
1 | CN1CCN(CCCNc2nccc(-c3c(-c4ccc(F)cc4)nn4cc(C(N)=O)ccc34)n2)CC1 [GW622475] | 31 | 0 | 99.9 | 79 | 26 | 13
2 | CC(C)c1nc(-c2cccc(NS(=O)(=O)c3ccccc3)c2)c(-c2ccnc(Nc3ccc4c(c3)CN(C)CC4)n2)s1 [GSK1649598] | 98.6 | 7 | 91.5 | 35 | 48 | 7
3 | O=C(Nc1cccc(Oc2ccc3nccn3n2)c1)Nc1cccc(C(F)(F)F)c1 | 97.8 | 3 | 17 | 12 | 0 | 19
4 | COc1ccc(Nc2nccc(N3CCC(NC(=O)c4cccc(C#N)c4)C3)n2)cc1 (stereo not drawn) [GSK1379730] | 26 | 0 | 5 | 0 | 38 | 0
5 | Cc1ccc(C(=O)Nc2ccc(Oc3ccc4nc(NC(=O)C5CC5)cn4c3)c(F)c2)c(=O)n1-c1ccccc1 | 96.1 | 0 | 0 | 0 | 0 | 34
6 | CC(C)S(=O)(=O)N1CCN(Cc2ccc3c(c2)nc(NC(=O)c2ccsc2)n3C[C@H](O)c2ccccc2)CC1 [GW635815] | 1 | 0 | 6 | 4 | 47 | 0
7 | FC(F)(F)c1cc(Br)cc(Nc2nccc(-c3cnn4ncccc34)n2)c1 [GW810578] | 16 | 0 | 0 | 0 | 0 | 41
8 | CCn1c(-c2nonc2N)nc2cncc(CNC3CCNCC3)c21.Cl [SB-747651] | 7 | 32 | 0 | 0 | 44 | 10
9 | NC(=O)c1ccc(-c2cc3ncnc(SCC(=O)O)c3s2)cc1 | 0 | 0 | 0 | 2 | 24 | 0
10 | O=C(NOCC1CC1)c1cc(Br)c(F)c(F)c1Nc1ccc(I)cc1Cl | 0 | 0 | 0 | 1 | 35 | 0
11 | CC(=O)Nc1ccc(-c2cc3ncnc(SCC(=O)O)c3s2)cc1 | 40 | 2 | 12 | 1 | 29 | 0
12 | OCCn1cc(-c2cnc3nnn(Cc4ccc5ncccc5c4)c3n2)cn1 | 0 | 0 | 0 | 20 | 0 | 0
13 | CCn1c(-c2nonc2N)nc2cncc(Br)c21 [SB-738004] | 15 | 9 | 6 | 0 | 0 | 7
14 | Cc1cccc(-c2nc(Nc3ccncc3)c3sccc3n2)n1 [GW869641] | 27 | 14 | 31 | 17 | 0 | 32
15 | O=C(Nc1n[nH]c2cc(-c3ccco3)ccc12)C1CC1 [SB-737447] | 0 | 0 | 0 | 0 | 3 | 26
16 | Cn1ccc2ncnc(Oc3ccc(NC(=O)Nc4cccc(C(F)(F)F)c4)c(Cl)c3)c21 | 14 | 0 | 0 | 44 | 35 | 10
17 | O=c1[nH]cc(-c2ccc(O)cc2)c2sc(-c3ccncc3)cc12 [GSK1033723] | 1 | 0 | 0 | 0 | 0 | 26

Row | SMILES | %Inh [1] [%] | %Inh [2] [%] | %Inh [3] [%] | %Inh [4] [%] | %Inh [5] [%] | %Inh [6] [%]
18 | Nc1nccc(-c2ccc3c(N)n[nH]c3c2)n1 [GSK1034945] | 1 | 0 | 0 | 0 | 36 | 0
19 | Cc1ccc(Nc2ccnc(Nc3ccc4c(c3)CS(=O)(=O)C4)n2)cc1O.Cl [GW579362] | 56 | 37 | 96.8 | 85 | 99.8 | 23
20 | Cl.Cl.NC[C@H](CC1CCCCC1)NC(=O)c1ccc(-c2ccnc3[nH]ccc23)s1 [GSK1581428] | 0 | 0 | 0 | 0 | 7 | 13
21 | Cc1nnc(-c2ccc3occ(-c4ccc(S(C)=O)cc4)c3n2)o1 (stereo not drawn) | 0 | 0 | 0 | 0 | 0 | 0
22 | CN(c1ccccc1CNc1nc(Nc2ccc3c(c2)CC(=O)N3)ncc1C(F)(F)F)S(C)(=O)=O | 0 | 0 | 0 | 0 | 56 | 0
23 | COc1cc(Nc2nccc(N3CCC(NC(=O)c4cccc(C#N)c4)C3)n2)cc(OC)c1OC (stereo not drawn) [GSK1379751] | 0 | 45 | 23 | 0 | 22 | 0
24 | NC(=O)Nc1sc(-c2ccc(F)cc2)cc1C(N)=O [GW789449] | 21 | 5 | 6 | 0 | 0 | 16
25 | N#Cc1cccc(C(=O)NC2CCN(c3ccnc(Nc4ccc(F)cc4)n3)C2)c1 (stereo not drawn) [GSK1379708] | 0 | 0 | 35 | 0 | 38 | 0
26 | COc1cc2ncn(-c3cc(OCC4CCCCC4)c(C(N)=O)s3)c2cc1OC [GSK204559] | 7 | 0 | 0 | 0 | 28 | 0
27 | Cn1ccc2ncnc(Oc3ccc(NC(=O)Nc4cc(C(C)(C)C)on4)c(Cl)c3)c21 | 87 | 0 | 97.2 | 78 | 36 | 56
28 | C[C@@H]1CNc2c(sc3ccc4nc(-c5ccncc5)ccc4c23)C(=O)N1 | 0 | 0 | 0 | 8 | 11 | 16
29 | Cc1cccc2c(-c3ccncc3)c(-c3ccc(F)cc3)nn12.Cl [GW461487] | 0 | 5 | 98.3 | 22 | 39 | 17
30 | O=C1NCCc2[nH]c(-c3ccncc3)cc21 | 20 | 0 | 2 | 27 | 62 | 26
31 | O=C(Nc1ccccc1)c1cccc(Oc2ccc3nccn3n2)c1 | 0 | 0 | 0 | 0 | 0 | 3
32 | CC(=O)c1c(-c2ccncc2)[nH]c(-c2ccncc2)c1C [GW493036] | 34 | 48 | 34 | 0 | 49 | 19
33 | C[C@@H]1CNc2c(sc3ccc4nc(-c5ccc(O)cc5)ccc4c23)C(=O)N1 | 0 | 0 | 5 | 33 | 30 | 2
34 | Cn1ccc2ncnc(Oc3ccc(NC(=O)Nc4cccc(C(F)(F)F)c4)c(F)c3)c21 | 18 | 1 | 12 | 20 | 0 | 62
